The nature of experiment [1]: A CellTox Green Cytotoxicity Assay to monitor cytotoxicity in HEK293 cells - 24 hour (AID 1224875). Also: series mostly up to about 77 µM; nearly all actives have a fitted effect of over 45% in size. In outline:
(§1)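 Each value comes from one timepoint of a single continuous run in which HEK293 cells with CellTox Green were exposed to compound for up to 40 h at 37 C, dye fluorescence rising with cell death.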

Experiment [2] in a line: A CellTox Green Cytotoxicity Assay to monitor cytotoxicity in HepG2 cells - 16 hour (AID 1224876). Also: nearly all actives have a fitted effect of over 45% in size. The method in brief: (§2)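 Continuous culture of HepG2 cells with a membrane-impermeant DNA dye; rising fluorescence marks dead cells. Compound exposure lasted up to 40 h at 37 C, with reads every 8 h from 0 h.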
A short description of experiment [3]: qHTS RealTime-Glo MT Cell Viability Assay in HepG2 cells - 32 hour (AID 1224877). Also: nearly all actives have a fitted effect of over 55% in size. In outline: (§3)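 Tox21 10K library screened in qHTS format on HepG2 cells carrying RealTime-Glo reagents. Compounds were added after a 5 h preincubation, and the luminescent signal from continuous culture was measured repeatedly during 40 h treatment.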
The nature of experiment [4]: A CellTox Green Cytotoxicity Assay to monitor cytotoxicity in HepG2 cells - 40 hour (AID 1224879). Also: nearly all actives have a fitted effect of over 40% in size. The method in brief: as §2
Experiment [5] in a line: qHTS RealTime-Glo MT Cell Viability Assay in HEK293 cells - 0 hour (AID 1224880). Also: top concentration of the series differs between compounds; nearly all actives have a fitted effect of over 45% in size. In outline: (§4)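 qHTS format; HEK293 cells with NanoLuc/prosubstrate reagent, 37 C/5% CO2 for 5 h pre-dosing; compounds 23 nL in DMSO; luminescence at each time point reflects viable cells.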
Experiment [6] can be described thus: A CellTox Green Cytotoxicity Assay to monitor cytotoxicity in HEK293 cells - 32 hour (AID 1224881). Also: nearly all actives have a fitted effect of over 40% in size. In outline:
as §1

Experiment [7] can be described thus: A CellTox Green Cytotoxicity Assay to monitor cytotoxicity in HepG2 cells - 0 hour (AID 1224882). Also: nearly all actives have a fitted effect of over 35% in size. The method in brief:
as §2

Experiment [8] can be described thus: A CellTox Green Cytotoxicity Assay to monitor cytotoxicity in HepG2 cells - 32 hour (AID 1224883). Also: nearly all actives have a fitted effect of over 50% in size. In outline:
as §2

A short description of experiment [9]: A CellTox Green Cytotoxicity Assay to monitor cytotoxicity in HEK293 cells - 8 hour (AID 1224884). Also: nearly all actives have a fitted effect of over 35% in size. In outline:
as §1

A short description of experiment [10]: qHTS RealTime-Glo MT Cell Viability Assay in HepG2 cells - 16 hour (AID 1224885). Also: nearly all actives have a fitted effect of over 50% in size. In outline:
as §3

Experiment [11] is described as follows: qHTS RealTime-Glo MT Cell Viability Assay in HEK293 cells - 24 hour (AID 1224886). Also: top concentration of the series differs between compounds; nearly all actives have a fitted effect of over 50% in size. The method in brief:
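Luminescence generated by NanoLuc from substrate produced by living HEK293 cells served as the viability signal. Each value reflects the reading at its stated time point during continuous 40 h compound exposure at 37 C.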
For orientation: Quantitative high-throughput screening tests each substance at several concentrations.

Experiment [12] is described as follows: qHTS RealTime-Glo MT Cell Viability Assay in HEK293 cells - 8 hour (AID 1224887). Also: top concentration of the series differs between compounds; nearly all actives have a fitted effect of over 50% in size. The method in brief: as §4
The nature of experiment [13]: A CellTox Green Cytotoxicity Assay to monitor cytotoxicity in HEK293 cells - 16 hour (AID 1224888). Also: nearly all actives have a fitted effect of over 35% in size. The method in brief: as §1
The nature of experiment [14]: qHTS RealTime-Glo MT Cell Viability Assay in HepG2 cells - 0 hour (AID 1224889). Also: nearly all actives have a fitted effect of over 50% in size. In outline:
as §3

The nature of experiment [15]: A CellTox Green Cytotoxicity Assay to monitor cytotoxicity in HepG2 cells - 8 hour (AID 1224890). Also: nearly all actives have a fitted effect of over 45% in size. In outline:
as §2

Experiment [16] in a line: qHTS assay to identify small molecule antagonists of the androgen receptor (AR) signaling pathway using the MDA cell line in the presence of 0.5 nM R1881 - cell viability counter screen (AID 1259242). Also: nearly all actives have a fitted effect of over 45% in size. In outline:
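Fluorescence from CellTiter-Fluor, which reports protease activity of live cells, was read 30 min after reagent addition to MDA-kb2 cells that had been incubated 16 hr with compound and 0.5 nM R1881.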

The nature of experiment [17]: A CellTox Green Cytotoxicity Assay to monitor cytotoxicity in HepG2 cells - 24 hour (AID 1224878). Also: nearly all actives have a fitted effect of over 45% in size. The method in brief: as §2
The nature of experiment [18]: qHTS assay to identify small molecule antagonists of the estrogen receptor alpha (ER-alpha) signaling pathway using the BG1 cell line in the presence of 0.1 nM 17-beta-estradiol - cell viability counter screen (AID 1259241). Also: nearly all actives have a fitted effect of over 40% in size. Also: potency is read from the fitted curve at half-maximal effect. The method in brief: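 CellTiter-Fluor read (30 min, 37C) on ER-alpha/ERE-luc VM7Luc4E2 cells; 22 hr compound treatment; agonist 0.1 nM E2 final; same-well multiplex.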

Experiment [19] has as its target Estrogen receptor (Homo sapiens) (UniProt P03372). As to the kind of experiment: qHTS assay to identify small molecule antagonists of the estrogen receptor alpha (ER-alpha) signaling pathway using the BG1 cell line in the presence of 0.1 nM 17-beta-estradiol (AID 1259244). Also: nearly all actives have a fitted effect of over 50% in size. The method in brief:
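Quantitative high-throughput screen in VM7Luc4E2 cells: compound plus 0.1 nM E2 (final), 22 h, 37C, 5% CO2; ONE-Glo added, 30 min room temperature, luminescence measured.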

Experiment [20] addresses Androgen receptor (Homo sapiens) (UniProt P10275). As to the kind of experiment: qHTS assay to identify small molecule antagonists of the androgen receptor (AR) signaling pathway using the MDA cell line in the presence of 0.5 nM R1881 (AID 1259243). Also: nearly all actives have a fitted effect of over 50% in size. The method in brief: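 Inhibition of R1881 (0.5 nM final) induced reporter signal was measured in human MDA-kb2 cells; note the MMTV promoter also responds to GR. Exposure lasted 16 hr at 37C.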

Structures are written as SMILES. Results filed as inconclusive are left out. Activity calls are given as the source filed them. Calls follow the shape of the dose curve; as a rule, active = well fitted curve in the direction sought with a large enough effect in the repeat runs; inconclusive = weak or mixed curves; inactive = no such curve, though single readings can be large; an effect the other way counts as inactive or inconclusive.

Sequence of Estrogen receptor (Homo sapiens) (P03372 whole entry, looked up): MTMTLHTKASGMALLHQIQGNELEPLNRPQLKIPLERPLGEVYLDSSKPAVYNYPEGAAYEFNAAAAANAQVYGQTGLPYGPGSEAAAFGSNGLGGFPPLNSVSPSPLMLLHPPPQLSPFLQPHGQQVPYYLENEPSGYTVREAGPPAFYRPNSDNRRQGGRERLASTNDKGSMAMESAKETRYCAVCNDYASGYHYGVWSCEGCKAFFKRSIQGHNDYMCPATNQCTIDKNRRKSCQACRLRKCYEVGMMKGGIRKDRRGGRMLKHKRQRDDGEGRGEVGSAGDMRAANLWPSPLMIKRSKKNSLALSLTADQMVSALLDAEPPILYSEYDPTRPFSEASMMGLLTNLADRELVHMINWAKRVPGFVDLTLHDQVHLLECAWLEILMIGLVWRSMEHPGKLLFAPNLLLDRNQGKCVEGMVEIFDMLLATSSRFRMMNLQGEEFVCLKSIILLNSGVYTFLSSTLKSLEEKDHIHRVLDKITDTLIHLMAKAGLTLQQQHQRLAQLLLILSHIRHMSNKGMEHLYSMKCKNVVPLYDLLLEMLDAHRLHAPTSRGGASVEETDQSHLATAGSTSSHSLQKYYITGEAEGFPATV
Sequence of Androgen receptor (Homo sapiens) (P10275 whole entry, looked up): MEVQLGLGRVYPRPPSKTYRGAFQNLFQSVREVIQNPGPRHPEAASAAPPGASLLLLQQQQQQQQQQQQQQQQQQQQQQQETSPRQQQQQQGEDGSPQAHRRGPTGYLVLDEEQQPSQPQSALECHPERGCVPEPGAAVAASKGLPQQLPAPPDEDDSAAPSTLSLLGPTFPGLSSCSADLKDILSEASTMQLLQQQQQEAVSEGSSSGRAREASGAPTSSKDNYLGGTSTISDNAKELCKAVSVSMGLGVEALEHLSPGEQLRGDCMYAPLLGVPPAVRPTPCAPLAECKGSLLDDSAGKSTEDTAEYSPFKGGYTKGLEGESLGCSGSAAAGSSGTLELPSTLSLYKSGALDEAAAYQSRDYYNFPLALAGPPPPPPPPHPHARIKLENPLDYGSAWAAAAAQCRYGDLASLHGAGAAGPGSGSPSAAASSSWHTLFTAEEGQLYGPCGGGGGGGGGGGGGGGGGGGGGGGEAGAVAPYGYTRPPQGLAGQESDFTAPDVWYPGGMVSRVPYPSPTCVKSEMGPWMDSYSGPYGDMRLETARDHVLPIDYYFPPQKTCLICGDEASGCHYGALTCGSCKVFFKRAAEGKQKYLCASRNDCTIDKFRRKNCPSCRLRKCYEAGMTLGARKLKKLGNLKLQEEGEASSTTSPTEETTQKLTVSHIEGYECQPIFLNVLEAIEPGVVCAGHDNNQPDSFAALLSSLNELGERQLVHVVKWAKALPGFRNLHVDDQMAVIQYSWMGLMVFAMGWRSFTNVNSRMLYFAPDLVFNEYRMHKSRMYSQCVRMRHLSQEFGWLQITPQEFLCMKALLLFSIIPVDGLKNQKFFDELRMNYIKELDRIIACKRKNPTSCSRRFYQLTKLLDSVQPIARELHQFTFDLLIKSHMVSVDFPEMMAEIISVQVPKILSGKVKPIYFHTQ

As to `COc1ccc2cc([C@H](C)C(=O)O)ccc2c1`, the Potency entry in experiment [1], in [2], in experiment [4], in experiment [5], in [6] and in experiment [8] was “inactive” in each case. Besides, the Potency entry in experiment [11], in [12], in experiment [14] and in [15] was “inactive” in each case. Further, the result in experiment [3], in [7], in [9], in [10], in experiment [13] and in experiment [16] was inactive.

Take `OC[C@H]1O[C@@](CO)(O[C@H]2O[C@H](CO)[C@@H](O)[C@H](O)[C@H]2O)[C@@H](O)[C@@H]1O`: the Potency entry in experiment [1], in [2], in experiment [17], in experiment [4], in experiment [6] and in experiment [8] was “inactive” throughout. For the same compound, the Potency result in experiment [15], in [18] and in experiment [19] was “inactive” in each case. Besides, the call in experiment [7], in experiment [9], in [13] and in experiment [16] was inactive.

Turning to `O=c1[nH]c(=O)n([C@H]2CCCO2)cc1F`, the Potency result in experiment [1], in experiment [2], in experiment [4], in experiment [5], in experiment [6] and in experiment [8] was “inactive” in each case. In addition, the Potency entry in [11], in experiment [12], in experiment [14], in experiment [15] and in [18] was “inactive” each time. Also, the compound was called inactive in [3], in [7], in [9], in experiment [10], in [13] and in experiment [16].

On to `CCCCCCCCCC`, for which the Potency entry in experiment [1], in [2], in experiment [4], in [5], in experiment [6] and in [8] was “inactive” each time. The Potency entry in experiment [11], in [12], in [14], in experiment [15], in experiment [18] and in [19] was “inactive” in each case. The result in [3], in [9], in experiment [10], in experiment [13] and in experiment [16] was inactive.

Take `CCCCCCCCCCCCc1ccccc1`: the Potency result in experiment [2], in [17], in experiment [4], in [5], in [6] and in experiment [8] was “inactive” throughout. Also, the Potency result in experiment [11], in experiment [12], in experiment [14], in experiment [15] and in experiment [18] was “inactive” each time. Moreover, the result in experiment [3], in experiment [7], in experiment [9], in experiment [10], in [13] and in experiment [16] was inactive.

Regarding `COS(C)(=O)=O`, the Potency entry in experiment [1], in experiment [2], in experiment [4], in experiment [5], in [6] and in experiment [8] was “inactive” throughout. In addition, the Potency result in experiment [11], in [12], in [14], in [15], in experiment [18] and in experiment [19] was “inactive” in each case. Also, the result in [3], in experiment [7], in [9], in experiment [10], in experiment [13] and in experiment [16] was inactive.

Turning to `Fc1ccc(Br)cc1`, the Potency result in experiment [1], in experiment [2], in [4], in [5], in [6] and in experiment [8] was “inactive” throughout. Moreover, the Potency entry in [11], in experiment [12], in experiment [14], in experiment [15], in [18] and in experiment [19] was “inactive” in each case. Moreover, the compound was called inactive in experiment [3], in experiment [9], in experiment [10], in experiment [13] and in experiment [16].

For `COc1cc(Cc2cnc(N)nc2N)cc(OC)c1OC`, the Potency entry in experiment [1], in [2], in [4], in experiment [5], in experiment [6] and in experiment [8] was “inactive” in each case. The Potency result in experiment [11], in experiment [12], in [14], in experiment [15] and in experiment [19] was “inactive” each time. In addition, the call in experiment [3], in [7], in [9], in [10] and in [13] was inactive.

Take `CCCCCCCCCCCCCCCO`: the Potency entry in experiment [1], in [2], in experiment [4], in experiment [5], in [6] and in experiment [8] was “inactive” each time. Further, the Potency entry in [11], in [12], in [14] and in experiment [15] was “inactive” in each case. In addition, the compound was classed as inactive in [3], in [7], in experiment [9], in [10], in experiment [13] and in experiment [16].

Consider `CCCCCCCCCCCCS`, for which the Potency result in experiment [1], in experiment [2], in experiment [4], in experiment [5], in experiment [6] and in experiment [8] was “inactive” throughout. For the same compound, the Potency result in [11], in experiment [12], in experiment [14], in experiment [15], in [18] and in experiment [19] was “inactive” in each case. For the same compound, the outcome in experiment [3], in [7], in experiment [9], in experiment [10] and in experiment [13] was inactive.

On to `c1ccc2scnc2c1`, for which the Potency entry in experiment [1], in experiment [2], in experiment [4], in experiment [5], in [6] and in experiment [8] was “inactive” each time. The Potency result in experiment [11], in experiment [12], in experiment [14], in experiment [15], in [18] and in experiment [19] was “inactive” in each case. Besides, the compound was classed as inactive in experiment [3], in experiment [7], in [9], in [10], in [13] and in experiment [16].

Turning to `Nc1cc([N+](=O)[O-])ccc1O`, the Potency entry in experiment [1], in experiment [2], in experiment [4], in experiment [5], in experiment [6] and in experiment [8] was “inactive” throughout. For the same compound, the Potency result in [11], in experiment [12], in experiment [14], in experiment [15] and in [20] was “inactive” throughout. Further, the call in [3], in experiment [7], in experiment [9], in experiment [10] and in [13] was inactive. The Potency in experiment [18] was 48.6 µM (active).

Take `c1ccc(OCCOc2ccccc2)cc1`: the Potency entry in experiment [1], in experiment [2], in experiment [4], in experiment [5], in [6] and in experiment [8] was “inactive” throughout. Besides, the Potency entry in [11], in experiment [12], in experiment [14], in [15], in experiment [18] and in experiment [19] was “inactive” in each case. The compound was called inactive in experiment [3], in experiment [9], in experiment [10], in experiment [13] and in experiment [16].

For the compound `CC(c1cc2ccccc2s1)N(O)C(N)=O` (configuration not stated), the Potency result in experiment [1], in experiment [2], in [4], in experiment [5], in [6] and in [8] was “inactive” each time. Moreover, the Potency result in experiment [11], in experiment [12], in [14], in experiment [15], in [18] and in experiment [20] was “inactive” throughout. Moreover, the Potency entry in experiment [19] was “inactive”. In addition, the result in experiment [3], in experiment [9], in experiment [10], in experiment [13] and in [16] was inactive.

As to `CC(=O)OCC(=O)[C@@]12N=C(C)O[C@@H]1C[C@H]1[C@@H]3CCC4=CC(=O)C=C[C@]4(C)[C@H]3[C@@H](O)C[C@@]12C`, the Potency entry in experiment [1], in experiment [2], in experiment [4], in experiment [5], in experiment [6] and in [8] was “inactive” each time. Further, the Potency entry in experiment [11], in [12], in experiment [14], in [15], in experiment [18] and in experiment [19] was “inactive” throughout. Further, the result in experiment [3], in experiment [7], in experiment [9], in experiment [10] and in experiment [13] was inactive.

`ON=C1CCCCC1`: the Potency entry in [2], in experiment [17], in [4], in [5], in [6] and in experiment [8] was “inactive” in each case. In addition, the Potency entry in experiment [11], in [12], in experiment [14], in [15] and in experiment [18] was “inactive” in each case. Further, the compound was classed as inactive in experiment [3], in [7], in [9], in [10] and in [13].

The record behind these values is PubChem BioAssay (Tox21).
